The source made the active and inactive calls.

Among the data in PubChem BioAssay are composite z-score, composite Z-score and z-score values, retold here.

Assay [1] deals with Albumin (Bos taurus) (UniProt P02769). The assay is described as follows: bovine serum albumin binders on microarray, profiling panel, artefact control for SMM control protein annotation, biochemical, small-molecule microarray, Alexa647 label, 635/667 nm fluorescence (AID 1118).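 Further: score merges 667 nm emission intensity and signal-to-noise per printed compound spot.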 Conditions: BSA-A647 binding, fluorescence 635 nm, higher = more signal.
Assay [2] in a line: small-molecule microarray binders of probe aXIP, primary screen, biochemical, NeuroSMM set, 635/667 nm fluorescence (AID 1119).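 Further: probe is the protein aXip251-270 applied at 1 µg/mL to compound-printed slides; binding of probe to printed compounds measured as 667 nm fluorescence plus signal to noise.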 Conditions: higher = more signal, called active from +8 up or from −8 down.
Assay [3] can be described thus: small-molecule binders of probe aNOTCH3, primary screen, biochemical, small-molecule microarray, 635/667 nm fluorescence (AID 1120).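 Further: probe is a biotin-tagged antibody raised against NOTCH3 rather than NOTCH3 protein; score merges spot fluorescence near 667 nm with spot signal to noise.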 Conditions: higher = more signal.
The nature of assay [4]: small-molecule binders of probe aNOTCH2, primary screen, biochemical, small-molecule microarray, 635/667 nm fluorescence (AID 1121).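 Further: score merges feature fluorescence read at 667 nm with its signal to noise.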 The settings on record: higher = more signal.
Assay [5] addresses Carbonic anhydrase 2 (Homo sapiens) (UniProt P00918). Description: CAII small-molecule binders, profiling panel, biochemical, small-molecule microarray, Alexa647-labelled CAII (AID 1122). Conditions: CAII-A647 binding fluorescence, higher = more signal.
The nature of assay [6]: COS7 lysate on small-molecule microarray, probe aHis, 635 nm (AID 1123).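 Further: z-score combines 667nm fluorescence intensity with signal-to-noise per printed compound spot.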 Conditions: COS7 cell lysate, fluorescence, higher = more signal.
The nature of assay [7]: compound binding in COS7 lysate, probe aLAP1, primary screen, cell lysate, small-molecule microarray (AID 1124).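 Further: lysate comes from COS7 cells expressing LAP1 and is applied at 0.3 µg/mL; score merges spot fluorescence near 667 nm with signal-to-noise over triplicate slides.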 The settings on record: probe aLAP1, fluorescence, higher = more signal.
Assay [8] concerns Sam68 (KHDRBS1). The assay is described as follows: Sam68 small-molecule binders, primary screen, biochemical, small-molecule microarray, 635 nm fluorescence (AID 1125).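 Further: score merges 667 nm channel intensity with signal to noise over triplicate slides.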 Conditions: small-molecule microarray binding, higher = more signal.
Assay [9] relates to Chordin-like protein 2 (CHRDL2). Description: CHRDL2 small-molecule binders, primary screen, biochemical, small-molecule microarray, 635 nm fluorescence (AID 1126).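 Further: printed compound slides probed with Chrdl2 protein at 4 µg/mL for 1 h at 4 C; score merges 667 nm emission intensity with signal to noise over three replicate slides.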 The settings on record: small-molecule microarray binding, fluorescence 635 nm; higher = more signal.
For assay [10], the target named is Concanavalin-A (Canavalia ensiformis) (UniProt P02866). The assay is described as follows: ConA small-molecule binders, primary screen, artefact control for SMM control protein annotation, biochemical, small-molecule microarray, Alexa647 label, 635 nm (AID 1127).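 Further: z combines 667 nm emission intensity with signal-to-noise across three replicate slides.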 Conditions: ConA-A647 binding fluorescence, higher = more signal.
Assay [11] is described as follows: anti-His antibody binders, primary screen, artefact control for SMM control protein annotation, biochemical, small-molecule microarray, 635 nm fluorescence (AID 1128).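 Further: score merges feature fluorescence with signal-to-noise for each printed compound spot.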 The settings on record: anti-His Alexa647 antibody binding, higher = more signal.
For assay [12], the system named is Human papillomavirus type 1a E7 protein (residues 1-88). The assay is described as follows: HPV1a E7 small-molecule binders, primary screen, biochemical, small-molecule microarray, residues 1-88, 635 nm (AID 1129). The settings on record: small-molecule microarray binding, fluorescence 635 nm; higher = more signal.
Assay [13] deals with Focal adhesion kinase 1 (Homo sapiens) (UniProt Q05397). Description: small-molecule microarray binders of FAK, primary screen, biochemical, 635/667 nm fluorescence, BSA, DTT (AID 1130).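 Further: composite of spot emission at 667 nm and signal to noise over triplicate slides.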 Conditions: PTK2 binding, 635 nm fluorescence, higher = more signal.
Assay [14] has as its system Fibrinogen (Alexa647-labelled). The assay is described as follows: fibrinogen binders on compound microarrays, profiling panel, artefact control for SMM control-protein annotation, biochemical, small-molecule microarray, 635/667 nm fluorescence (AID 1131).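 Further: z-score merges 667 nm fluorescence with per-spot signal-to-noise over triplicate slides.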 Conditions: fibrinogen-A647 binding fluorescence, higher = more signal.
Assay [15] addresses Follistatin (Homo sapiens) (UniProt P19883). Description: follistatin binders on small-molecule microarrays, primary screen, biochemical, small-molecule microarray, 635/667 nm fluorescence (AID 1132). The settings on record: FST binding, 635 nm fluorescence, higher = more signal.
The target in assay [16] is Fibroblast growth factor 2 (Homo sapiens) (UniProt P09038). Description: FGF2 binders on small-molecule microarrays, primary screen, biochemical, small-molecule microarray, 635/667 nm fluorescence (AID 1133). The settings on record: small-molecule microarray binding, FGF2, fluorescence 635/667; higher = more signal.
Assay [17] is described as follows: mitochondrial membrane potential change in A549 cells, profiling panel, cell-based, JC-1 fluorescence, basal, 24 h, 100 nL (AID 1138).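 Further: A549 lung adenocarcinoma cells under basal conditions with no added stimulus; test concentration not given here.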 The settings on record: higher = more signal.
The test system of assay [18] is Lefty1. Description: Lefty1 binders on small-molecule microarrays, primary screen, biochemical, small-molecule microarray, 635/667 nm fluorescence (AID 1139). Conditions: small-molecule microarray binding, fluorescence 635/667; higher = more signal.
Assay [19] deals with wheat germ agglutinin (Triticum aestivum), Alexa647-labelled. The assay is described as follows: wheat germ agglutinin binders on compound microarrays, profiling panel, artefact control for SMM control-protein annotation, biochemical, small-molecule microarray, 635/667 nm fluorescence (AID 1140).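 Further: score merges 667 nm feature emission with signal to noise over triplicate slides.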 Conditions: WGA-A647 binding, 635 nm fluorescence, higher = more signal.
In assay [20] the target is Luciferin 4-monooxygenase (Photinus pyralis) (UniProt P08659). The assay is described as follows: firefly luciferase enzyme inhibitors, primary screen, biochemical, luminescence, purified enzyme, 2006 set (AID 1141).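 Further: cell-free assay with purified firefly luciferase at 100 ng per well in PBS; test concentration not given here.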 The settings on record: SteadyGlo luminescence, 30 min, higher = more signal, called active from +8 up or from −8 down.
Sequence of Luciferin 4-monooxygenase (Photinus pyralis) (P08659 whole entry, looked up): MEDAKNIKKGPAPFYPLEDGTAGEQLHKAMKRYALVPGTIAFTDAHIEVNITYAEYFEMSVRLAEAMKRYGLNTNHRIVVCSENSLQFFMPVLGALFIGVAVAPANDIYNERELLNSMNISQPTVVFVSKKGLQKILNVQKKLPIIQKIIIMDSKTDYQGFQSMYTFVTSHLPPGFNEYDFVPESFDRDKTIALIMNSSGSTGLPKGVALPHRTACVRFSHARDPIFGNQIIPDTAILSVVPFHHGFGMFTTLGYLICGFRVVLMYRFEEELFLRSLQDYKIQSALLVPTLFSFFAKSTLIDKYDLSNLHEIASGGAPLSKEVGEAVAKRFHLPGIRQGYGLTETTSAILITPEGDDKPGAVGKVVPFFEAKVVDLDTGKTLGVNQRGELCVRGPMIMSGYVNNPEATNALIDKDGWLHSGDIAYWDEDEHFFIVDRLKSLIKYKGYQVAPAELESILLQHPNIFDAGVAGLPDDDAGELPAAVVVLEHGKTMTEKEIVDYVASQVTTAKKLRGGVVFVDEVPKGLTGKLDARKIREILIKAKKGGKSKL

Sequence of Focal adhesion kinase 1 (Homo sapiens) (Q05397 whole entry, looked up): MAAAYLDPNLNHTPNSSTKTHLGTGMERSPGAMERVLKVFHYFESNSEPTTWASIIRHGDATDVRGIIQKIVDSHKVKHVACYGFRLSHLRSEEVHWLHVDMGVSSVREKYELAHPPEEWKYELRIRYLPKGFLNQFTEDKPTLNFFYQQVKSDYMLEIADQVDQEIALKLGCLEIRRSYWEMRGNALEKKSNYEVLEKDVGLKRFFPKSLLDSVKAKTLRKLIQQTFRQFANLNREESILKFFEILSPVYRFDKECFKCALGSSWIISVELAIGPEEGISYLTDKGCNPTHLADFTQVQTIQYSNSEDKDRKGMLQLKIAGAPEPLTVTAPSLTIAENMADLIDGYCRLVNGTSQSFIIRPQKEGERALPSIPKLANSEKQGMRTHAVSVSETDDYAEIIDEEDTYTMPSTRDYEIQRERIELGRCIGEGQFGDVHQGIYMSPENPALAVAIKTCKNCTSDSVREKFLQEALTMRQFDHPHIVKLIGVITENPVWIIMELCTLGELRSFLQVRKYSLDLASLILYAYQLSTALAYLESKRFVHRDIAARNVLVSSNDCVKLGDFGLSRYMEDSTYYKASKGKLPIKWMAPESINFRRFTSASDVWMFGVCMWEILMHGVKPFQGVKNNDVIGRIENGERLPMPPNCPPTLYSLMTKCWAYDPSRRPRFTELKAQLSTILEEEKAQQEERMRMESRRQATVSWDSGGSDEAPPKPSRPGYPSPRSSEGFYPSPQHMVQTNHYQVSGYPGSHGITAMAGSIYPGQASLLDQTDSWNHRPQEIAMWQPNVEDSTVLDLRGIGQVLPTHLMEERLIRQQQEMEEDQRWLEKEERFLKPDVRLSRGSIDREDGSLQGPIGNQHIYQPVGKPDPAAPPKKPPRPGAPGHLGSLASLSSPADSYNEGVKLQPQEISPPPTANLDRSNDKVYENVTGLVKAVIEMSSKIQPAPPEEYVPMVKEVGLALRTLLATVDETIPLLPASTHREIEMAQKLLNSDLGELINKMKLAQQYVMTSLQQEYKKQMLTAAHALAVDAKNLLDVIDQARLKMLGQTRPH
Sequence of Follistatin (Homo sapiens) (P19883 whole entry, looked up): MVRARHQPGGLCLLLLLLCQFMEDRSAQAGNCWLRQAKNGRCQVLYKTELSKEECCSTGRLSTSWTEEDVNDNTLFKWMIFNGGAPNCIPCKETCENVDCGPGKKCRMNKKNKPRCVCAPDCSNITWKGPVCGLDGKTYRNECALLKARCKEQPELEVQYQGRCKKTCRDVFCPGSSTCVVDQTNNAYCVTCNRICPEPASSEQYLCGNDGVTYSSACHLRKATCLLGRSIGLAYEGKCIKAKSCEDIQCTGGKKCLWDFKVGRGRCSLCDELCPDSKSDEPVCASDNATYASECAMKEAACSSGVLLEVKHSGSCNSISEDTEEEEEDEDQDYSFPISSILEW
Sequence of Albumin (Bos taurus) (P02769 whole entry, looked up): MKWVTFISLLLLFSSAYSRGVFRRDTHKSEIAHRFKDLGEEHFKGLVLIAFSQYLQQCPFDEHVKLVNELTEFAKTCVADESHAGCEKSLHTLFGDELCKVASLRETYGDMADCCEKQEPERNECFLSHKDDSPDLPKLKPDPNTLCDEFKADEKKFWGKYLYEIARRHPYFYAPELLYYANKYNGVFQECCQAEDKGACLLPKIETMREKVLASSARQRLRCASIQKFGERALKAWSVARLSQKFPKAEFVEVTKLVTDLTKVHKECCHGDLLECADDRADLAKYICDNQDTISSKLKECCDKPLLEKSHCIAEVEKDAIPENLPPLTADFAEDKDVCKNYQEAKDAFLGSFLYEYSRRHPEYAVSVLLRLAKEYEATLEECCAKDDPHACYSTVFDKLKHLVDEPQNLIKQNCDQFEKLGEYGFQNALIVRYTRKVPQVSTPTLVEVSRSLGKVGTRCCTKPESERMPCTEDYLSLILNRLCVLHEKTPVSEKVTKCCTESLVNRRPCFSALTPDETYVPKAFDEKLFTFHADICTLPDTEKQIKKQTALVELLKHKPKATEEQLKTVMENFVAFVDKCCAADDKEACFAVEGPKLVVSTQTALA
Sequence of Concanavalin-A (Canavalia ensiformis) (P02866 whole entry, looked up): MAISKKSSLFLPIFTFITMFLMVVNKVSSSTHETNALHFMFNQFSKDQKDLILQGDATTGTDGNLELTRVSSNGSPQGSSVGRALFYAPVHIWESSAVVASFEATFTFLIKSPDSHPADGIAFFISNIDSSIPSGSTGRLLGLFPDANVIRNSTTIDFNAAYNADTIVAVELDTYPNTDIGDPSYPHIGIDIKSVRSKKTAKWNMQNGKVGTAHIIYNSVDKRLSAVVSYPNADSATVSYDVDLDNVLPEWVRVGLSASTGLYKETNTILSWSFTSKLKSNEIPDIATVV
Sequence of Fibroblast growth factor 2 (Homo sapiens) (P09038 whole entry, looked up): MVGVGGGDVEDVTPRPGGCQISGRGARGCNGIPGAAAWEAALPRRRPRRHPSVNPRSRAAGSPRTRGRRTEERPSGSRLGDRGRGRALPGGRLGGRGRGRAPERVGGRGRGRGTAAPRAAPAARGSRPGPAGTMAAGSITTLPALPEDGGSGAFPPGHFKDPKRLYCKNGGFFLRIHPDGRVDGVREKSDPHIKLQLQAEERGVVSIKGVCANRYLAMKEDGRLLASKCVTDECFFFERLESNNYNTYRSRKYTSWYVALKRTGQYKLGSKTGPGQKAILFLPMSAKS

In the case of `O=C1[C@@]23C=C(Br)[C@H](C[C@@H]2COC3)[C@]12CO2`, the composite z-score in [1] was -0.742; in assay [3] it was -0.0187; in [4], -0.0176; in assay [5], -0.762; in assay [6] it was 0.638; in assay [7] it was -0.447. The composite z-score is -2.61 in assay [8]; -0.323 in assay [9]; -1.79 in assay [10]; -2.07 in [11]; -3.63 in [12]; 0.406 in assay [13]. The composite z-score in assay [14] is -2.79; in assay [15], -0.362; in [16], -0.829; in assay [18], -0.921; in assay [19], -2.06. Moreover, the composite Z-score in assay [2] is -0.222 (inactive). The z-score is -0.096 in assay [17] and -0.0914 (inactive) in [20].
`COC(=O)c1c2oc(c1C(=O)OC)C(=O)N[C@@H](C(C)C)Cn1cc(nn1)C1(CCCCC1)NC(=O)N[C@H](CO)CC2`: the composite z-score is -0.0901 in [1]; -0.122 in assay [3]; -0.0761 in assay [4]; 0.828 in [5]; 1.18 in assay [6]; -0.0841 in [7]. For the same compound, the composite z-score in [8] was 0.194; in assay [9] it was 0.199; in assay [10] it was 0.689; in assay [11], 0.591; in assay [12] it was -0.159; in assay [13], -0.0947. For the same compound, the composite z-score in assay [14] was 0.209; in [15], 0.515; in assay [16], 1.58; in [18], 0.102; in assay [19], 0.0969. In assay [2], the composite Z-score is -0.203 (inactive). Also, the z-score was 2.2 in assay [17] and -1.3 (inactive) in assay [20].
Take `COC(=O)[C@@]1(CCC(=O)OC(C)(C)C)N=C(c2ccc(OCCCO)cc2)O[C@H]1c1ccccc1`: the composite z-score in assay [1] is -0.735; in assay [3], -0.0716; in [4], 0.0464; in [5], 0.687; in assay [6], 2.16; in [7], 0.637. Moreover, the composite z-score in [8] is -0.297; in assay [9], 0.0741; in assay [10], 0.57; in [11], 0.467; in [12], 0.896; in assay [13] it was 0.517. The composite z-score in [14] is 0.554; in assay [15], 0.693; in assay [16] it was 0.989; in assay [18] it was -0.85; in assay [19], 0.492. Also, the composite Z-score in [2] was 0.21 (inactive). For the same compound, the figures for the z-score in [17] and in assay [20] were -0.4 and -5.22 (inactive), respectively.
Consider `O=C(O)[C@H]1C[C@H]2C(=O)N3CCC[C@H]3C(=O)N2[C@H]1c1ccc(O)cc1`, for which the composite z-score in assay [1] is -2.04; in [3], -0.368; in [4], -0.176; in assay [5], 0.545; in [6], 0.193; in [7], 0.107. Besides, the composite z-score in assay [8] is -0.132; in assay [9], -1.49; in assay [10], 0.298; in [11], 0.0617; in assay [12], -0.94; in assay [13], -0.222. In addition, the composite z-score in assay [14] is -1.83; in assay [15], -0.374; in assay [16], -0.879; in [18] it was -0.801; in assay [19], -0.842. Further, the composite Z-score in [2] was 0.0047 (inactive). Besides, the z-score in assay [17] was 1.62; in [20] it was -2.53 (inactive).
Take `O=C1O[C@@H](c2ccccc2)[C@@H](c2ccccc2)N2[C@@H](c3ccccc3OCCO)[C@]3(C(=O)Nc4ccc(C#CC5(O)CCCCCC5)cc43)[C@@H](C(=O)N3CCN(c4ncccn4)CC3)[C@H]12`: the composite z-score in [1] is 0.287; in assay [3], -0.0416; in [4], -0.131; in assay [5], 0.398; in assay [6], 1.47; in assay [7], 0.795. Besides, the composite z-score was determined as 1.21 in assay [8]; 0.183 in assay [9]; 1.02 in assay [10]; 1.25 in [11]; 1.2 in assay [12]; 0.564 in assay [13]. Also, the composite z-score in assay [14] amounted to 0.885; in [15] it was 1.03; in [16], 1.15; in assay [18], 0.62; in assay [19], 0.742. Also, in [2], the composite Z-score is 0.276 (inactive). Also, the z-score was -0.758 in assay [17] and -1.39 (inactive) in assay [20].
For `CC[C@@H]1C=C(C(=O)O)[C@H](c2cccc3ccccc23)N1S(=O)(=O)c1ccc(C)cc1`, the composite z-score in assay [1] came to 0.8; in assay [3], 0.0225; in assay [4] it was 0.0477; in assay [5] it was 0.664; in [6], 1.58; in assay [7], 0.687. For the same compound, the composite z-score amounted to 1.05 in assay [8]; 0.0837 in assay [9]; 0.774 in assay [10]; 1.18 in assay [11]; 1.11 in [12]; 1.39 in assay [13]. Besides, the composite z-score in assay [14] is 0.159; in assay [15], 0.414; in [16], 0.108; in assay [18], -0.103; in assay [19], 0.302. Further, the composite Z-score in [2] was -0.122 (inactive). Further, the values for the z-score in [17] and in [20] were -0.345 and 1.46 (inactive), respectively.
